Several values for one entry are separate records, joined by “and”; a condition that tells them apart may be missing. Identical values can stand only once.
Columns and labels:
Details in all cases: concentration: 10 µM; 24 h
HCC1569 [1] = assay: cell number relative to DMSO (% of DMSO); higher = more cells (less growth inhibition / toxicity)
In short: (§1)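 HCC1569 and TDF cells were seeded at 800 per well in 384-well plates in RPMI with 10% FBS and treated with compounds at 10 µM for 24 h at 37 °C, in triplicate. After fixation in 3.7% formaldehyde, cells were stained with a rabbit anti-H1.0 antibody, an AlexaFluor 647 secondary and DAPI, and six fields per well were imaged at ×10. H1.0 nuclear intensity or cell number is given as percent of the plate control, using the median of replicates, with HCC1569 values smoothed for positional effects.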

TDF [2] = assay: as above
In short: as §1

TDF [3] = assay: H1.0 immunofluorescence intensity relative to DMSO (% of DMSO); higher = stronger H1.0 induction, active = 120 or more
In short: as §1

HCC1569 [4] = assay: H1.0 immunofluorescence intensity relative to DMSO (% of DMSO); higher = stronger H1.0 induction, active = 140 or more
In short: as §1
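For H1.0 immunofluorescence intensity relative to DMSO in this document: TDF is a line of transformed human dermal fibroblasts of mesenchymal origin.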
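For cell number relative to DMSO in this document: TDF denotes transformed human dermal fibroblasts of mesenchymal origin.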

Row | SMILES | cell number (HCC1569 [1]) | cell number (TDF [2]) | H1.0 immunofluorescence intensity (TDF [3]) | H1.0 immunofluorescence intensity (HCC1569 [4])
1 | CC(C)c1ccc2c(c1)c(SC(C)(C)C)c(CC(C)(C)C(=O)[O-])n2Cc1ccc(Cl)cc1.[Na+] | 102 | 108 | 91.8 (inactive) | 91.2 (inactive)
2 | Cl.Fc1cccc(CN(C2=NCCN2)c2c(Cl)cccc2Cl)c1 [IMID-4F hydrochloride] | 99.4 | 99.7 | 102 (inactive) | 134 (inactive)
3 | COc1cc(C(=O)c2ccc3ncccc3c2)cc(OC)c1OC [quinolin-6-yl(3,4,5-trimethoxyphenyl)methanone] | 59.6 | 8.78 | 209 (active) | 167 (active)
4 | Cn1cc(C2=C(c3ccc(Cl)cc3Cl)C(=O)NC2=O)c2ccccc21 | 86.2 and 92.3 | 100 and 111 | 104 (inactive) and 105 (inactive) | 158 (active) and 136 (inactive)
5 | CCCCc1oc2ccccc2c1C(=O)c1cc(I)c(OCCN(CC)CC)c(I)c1.Cl [Amiodarone.HCl] | 99.7 | 105 | 93.8 (inactive) | 110 (inactive)
6 | CC(O)C1C(=O)N2C(C(=O)O)=C(SC3CNC(C(=O)N(C)C)C3)C(C)C12 (configuration not stated) [Meropenem] | 105 | 98.2 | 97 (inactive) | 94.3 (inactive)
7 | COc1ccc2c(c1)CCC1C2CCC2(C)C(NCCCCCCN3C(=O)C=CC3=O)CCC12 (configuration not stated) | 103 | 111 | 88.6 (inactive) | 103 (inactive)
8 | CN(C)CC=C(c1ccc(Br)cc1)c1cccnc1.Cl.Cl [Zimelidine dihydrochloride] | 99 | 86.6 | 107 (inactive) | 116 (inactive)

— the supplement of paper PMC7156485
